Bioassay records as filed in PubChem.
Hits are enriched below; roughly 1.5% of the tested compounds scored in any of these assays.
Nrf2 activator = activates Nrf2 signaling | Potency, µM (doses to about 46.1 µM), most hits filed as activators | AREc32 ARE-luciferase reporter (MCF7-derived line), luminescence, 24 h | 0.31% of 410,000 active | AID 624171; note: nearly all actives have a fitted effect of over 65% in size
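Luminescent ARE reporter assay in AREc32_Fluc cells: overnight plating at 37 deg C, 24 hr compound incubation, Steady-Glo added, 30 min RT before reading.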
IL-2 act = IL-2 activation. IL-2 activation reporter assay, cell-based qHTS; stimulated with anti-CD3/CD4/CD28 beads; in transgenic mouse T cells. activation, % (series mostly up to about 46 µM). 0.065% of 360,000 active. AID 652025; in the data active = activation above about 50%; inconclusive = mostly about 30% to 49%
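Screening format: compound pinned onto unstimulated transgenic mouse T cells, 60 min incubation, then anti-CD3/anti-CD4/anti-CD28 bead stimulation for 18 hours at 37 degrees C, followed by EGFP and DsRed detection.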
ALOX12 inh = ALOX12 (human) lipoxygenase inhibition. P18054. purified 12hLO, xylenol orange hydroperoxide absorbance. Potency, µM (top dose mostly 108 µM), usual class: inhibitors. 1.1% of 580,000 active. AID 1671190
Target sequence (P18054 whole entry, looked up): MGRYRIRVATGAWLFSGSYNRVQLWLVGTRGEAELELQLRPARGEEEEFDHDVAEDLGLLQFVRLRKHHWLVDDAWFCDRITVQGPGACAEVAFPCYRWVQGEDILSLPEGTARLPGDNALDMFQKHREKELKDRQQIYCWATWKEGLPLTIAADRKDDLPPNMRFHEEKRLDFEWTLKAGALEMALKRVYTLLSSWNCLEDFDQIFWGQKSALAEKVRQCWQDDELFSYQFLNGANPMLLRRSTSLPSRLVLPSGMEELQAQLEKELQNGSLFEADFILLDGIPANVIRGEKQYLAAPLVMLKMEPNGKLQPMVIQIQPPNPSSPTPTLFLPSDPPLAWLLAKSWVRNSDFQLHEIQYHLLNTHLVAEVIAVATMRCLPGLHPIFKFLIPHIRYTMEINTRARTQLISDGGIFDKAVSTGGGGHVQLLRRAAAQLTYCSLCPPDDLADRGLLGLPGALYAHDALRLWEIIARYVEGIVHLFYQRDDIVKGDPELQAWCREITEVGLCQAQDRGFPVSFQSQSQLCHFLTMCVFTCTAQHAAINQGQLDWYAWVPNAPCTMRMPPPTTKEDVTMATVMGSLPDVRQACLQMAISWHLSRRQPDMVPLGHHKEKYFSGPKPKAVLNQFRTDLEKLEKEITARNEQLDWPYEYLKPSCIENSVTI
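Purified human 12hLO at 150 nM in 25 mM Hepes, 0.01% Triton X-100, pH 7.0, preincubated 15 min at room temperature with compound. Reaction started with 40 uM arachidonic acid, 30 min at room temperature. Hydroperoxide measured by Fe-xylenol orange, 573/405 nm absorbance ratio.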
Integrin act MD = activators of alpha7 integrin expression for muscular dystrophy | alpha7betagal myoblasts, beta-gal FDG fluorescence, 48 h | Potency, µM (titrated, usually from 38.3 µM), hits mostly activators | 0.064% of 350,000 active | AID 624291; note: nearly all actives have a fitted effect of over 60% in size
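alpha7betagal+/- myoblasts (passage 13, 250/well) treated 48 h at 37C with compounds at 1:260 dilution of DMSO stock. Lysed, then beta-galactosidase activity read as FDG fluorescence (ex 480/em 540) after 30 min, with pre-read for autofluorescence.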
uPA generation = blocks generation of uPA at the cell surface; cell surface uPA generation assay, qHTS; Potency, µM (top dose mostly 38.3 µM), most hits filed as inhibitors; 0.31% of 330,000 active; AID 540303; active = well fitted inhibition curve with a large enough effect; inconclusive = small, poorly fitted or top-dose-only effect; inactive = no such curve, though single readings can be large or run the other way; tested in mouse RAW 264.7 cells; note: nearly all actives have a fitted effect of over 55% in size
A number is an active result; i = inactive; ? = inconclusive; nt = no result shown. Unless noted, calls come from the whole dose curve; as a rule, active = well fitted curve in the direction sought with a large enough effect; inconclusive = small, poorly fitted or top-dose-only effect, or another doubt; inactive = no such curve, though single readings can be large; an effect the other way counts as inactive or inconclusive.

SMILES	Nrf2 activator	IL-2 act	ALOX12 inh	Integrin act MD	uPA generation
Cc1ccc(C2=NOC(=O)/C2=C\c2ccccc2)cc1	i	i	?	i	i
CCC1(N2CCN(S(=O)(=O)c3ccc(F)c(C)c3)CC2)CCN(C(=O)C(C)C)C1 (configuration not stated)	nt	nt	i	nt	nt
Cc1cc(C)cc(NC(=S)Nc2ccc(Cl)c(Cl)c2)c1	i	i	39.8µM	i	i
COc1ccc(C(=O)C(Br)C(=O)c2ccc(OC)cc2)cc1	nt	nt	6.3µM	nt	nt
COC(=O)C1=C(C)N=C2SC=C(CC(=O)NC3CC3)N2C1c1cccc(OC)c1 (configuration not stated)	nt	nt	i	nt	nt
Cc1ccc(NC(=O)CCc2ncc(-c3ccc(F)cc3F)o2)c(Cl)c1	nt	nt	i	nt	nt
C=CC[n+]1ccc2ccccc2c1C	i	i	?	i	i
CC(C)NC(=S)NC(=O)c1ccc(-c2ccccc2)cc1	i	i	15.8µM	i	i
CCC(C)(C)c1ccc(OCCCC[n+]2ccccc2)c(C(C)(C)CC)c1	i	i	?	?	11µM
Nc1c(C(=O)Nc2ccccc2Br)sc2nc(-c3cccs3)ccc12	?	nt	i	nt	nt
CC[n+]1c(/C=C2\Sc3ccccc3N2C)ccc2cccc(C)c21	i	160	45µM	i	nt
N#Cc1cccc(NC(=O)c2ccc3c(c2)OCCCO3)c1	nt	nt	i	nt	nt
CCOCCCNC(=O)c1ccc2nc(C)c(C)nc2c1	nt	nt	i	nt	nt
CNc1nc(-c2c[nH]c3ccccc23)cs1	i	i	?	i	i
O=C(Nc1ncc2c(n1)-c1ccccc1CC2)c1ccccc1	7.9µM	i	i	i	i
CCOC(=O)c1sc(NC(=O)CCCC(=O)O)c(C#N)c1C	nt	nt	6.31µM	nt	nt
CC(C(=O)NCCN1C(=O)S/C(=C\c2cccnc2)C1=O)N1C(=O)c2ccccc2C1=O (configuration not stated)	i	i	i	i	i
CCOC(=O)c1ccc(NC(=O)CN(C)S(=O)(=O)c2ccc(OC)cc2)cc1	i	69.6	i	i	i
Cc1c(NC(=S)NC(=O)c2cccc3ccccc23)cccc1C(=O)O	i	i	?	i	i
Cc1ccc(-c2nc3cnccn3c2NCCC(=O)NCc2ccco2)cc1	nt	nt	50µM	nt	nt
COc1cc(/C=C2/C(=O)ON=C2c2ccccc2)ccc1O	i	i	?	i	i
CCCCN(CCCC)Cc1cc(=O)oc2cc(C)c(O)cc12	nt	nt	39.8µM	nt	nt
O=C(c1cccc(F)c1)N1CCCC(Cc2nc(C3CCOCC3)no2)C1 (configuration not stated)	nt	nt	i	nt	nt
CC(=O)Nc1ccc(C=NNc2ccc([N+](=O)[O-])cc2S(=O)(=O)Nc2ccccc2C(=O)O)cc1	i	i	?	i	i
Cc1cc(Nc2ccccc2Cl)c2ccccc2n1	i	i	i	i	i
SMILES	Nrf2 activator	IL-2 act	ALOX12 inh	Integrin act MD	uPA generation
O=C(NN1C(=O)C2C(c3ccccc3)C=CC(c3ccccc3)C2C1=O)c1ccccc1 (configuration not stated)	i	i	i	i	i
CCC(C)NC(=O)N1CC(Oc2ccccc2-c2nc(-c3ccccc3)no2)C1 (configuration not stated)	nt	nt	i	nt	nt
Cn1c(=O)c2c(ncn2CC(O)c2ccccc2)n(C)c1=O (configuration not stated)	nt	nt	i	nt	nt
O=C1NCCCCCCN(S(=O)(=O)c2ccc3c(c2)CCC3)[C@H]2CCC[C@@H]12	nt	nt	i	nt	nt
CCSc1n[nH]c(=S)s1	i	i	45µM	i	i
Cc1nc(N2CCN(C(=O)c3ccco3)CC2)c2c3c(sc2n1)CC(C)CC3 (configuration not stated)	i	i	i	i	2.8µM
COc1ccc(C(=O)Oc2cc(/C=N/NC(N)=S)ccc2OC)cc1	i	i	31.6µM	i	i
N#Cc1ccc(C(=O)N2CCCCCCNC(=O)CC2)cc1	nt	nt	i	nt	nt
CC(C)=CCc1cc(-c2oc3cc(O)cc(O)c3c(=O)c2O)ccc1O	i	i	35µM	i	i
COc1ccc(CCNC(=S)Nc2ccc(C(C)C)cc2)cc1	i	i	40µM	?	i
Cc1nn(C)cc1-c1nc2cc(S(=O)(=O)NC(C)C)ccc2n1C(C)C	nt	nt	i	nt	nt
O=C(O)c1ccccc1NC(=S)NC(=O)c1cccc2ccccc12	i	i	20µM	i	i
COc1cc2nc(C)n(CC(=O)NC3CCCc4c3[nH]c3ccccc43)c(=O)c2cc1OC (configuration not stated)	nt	nt	45µM	nt	nt
